Experimental data: ChEMBL document CHEMBL4808148, “HDAC6 screening dataset using tau-based substrate in an enzymatic assay yields selective inhibitors and activators” (2021)
In all, about 5,600 compounds went through this assay and about 390 (7%) showed an effect of 50% or more. The entries come from a sample that favours strong results as a whole.

target: T1, Protein deacetylase HDAC6 (Homo sapiens) (UniProt Q9UBN7); conditions: at 10 µM
T1 sequence (whole entry): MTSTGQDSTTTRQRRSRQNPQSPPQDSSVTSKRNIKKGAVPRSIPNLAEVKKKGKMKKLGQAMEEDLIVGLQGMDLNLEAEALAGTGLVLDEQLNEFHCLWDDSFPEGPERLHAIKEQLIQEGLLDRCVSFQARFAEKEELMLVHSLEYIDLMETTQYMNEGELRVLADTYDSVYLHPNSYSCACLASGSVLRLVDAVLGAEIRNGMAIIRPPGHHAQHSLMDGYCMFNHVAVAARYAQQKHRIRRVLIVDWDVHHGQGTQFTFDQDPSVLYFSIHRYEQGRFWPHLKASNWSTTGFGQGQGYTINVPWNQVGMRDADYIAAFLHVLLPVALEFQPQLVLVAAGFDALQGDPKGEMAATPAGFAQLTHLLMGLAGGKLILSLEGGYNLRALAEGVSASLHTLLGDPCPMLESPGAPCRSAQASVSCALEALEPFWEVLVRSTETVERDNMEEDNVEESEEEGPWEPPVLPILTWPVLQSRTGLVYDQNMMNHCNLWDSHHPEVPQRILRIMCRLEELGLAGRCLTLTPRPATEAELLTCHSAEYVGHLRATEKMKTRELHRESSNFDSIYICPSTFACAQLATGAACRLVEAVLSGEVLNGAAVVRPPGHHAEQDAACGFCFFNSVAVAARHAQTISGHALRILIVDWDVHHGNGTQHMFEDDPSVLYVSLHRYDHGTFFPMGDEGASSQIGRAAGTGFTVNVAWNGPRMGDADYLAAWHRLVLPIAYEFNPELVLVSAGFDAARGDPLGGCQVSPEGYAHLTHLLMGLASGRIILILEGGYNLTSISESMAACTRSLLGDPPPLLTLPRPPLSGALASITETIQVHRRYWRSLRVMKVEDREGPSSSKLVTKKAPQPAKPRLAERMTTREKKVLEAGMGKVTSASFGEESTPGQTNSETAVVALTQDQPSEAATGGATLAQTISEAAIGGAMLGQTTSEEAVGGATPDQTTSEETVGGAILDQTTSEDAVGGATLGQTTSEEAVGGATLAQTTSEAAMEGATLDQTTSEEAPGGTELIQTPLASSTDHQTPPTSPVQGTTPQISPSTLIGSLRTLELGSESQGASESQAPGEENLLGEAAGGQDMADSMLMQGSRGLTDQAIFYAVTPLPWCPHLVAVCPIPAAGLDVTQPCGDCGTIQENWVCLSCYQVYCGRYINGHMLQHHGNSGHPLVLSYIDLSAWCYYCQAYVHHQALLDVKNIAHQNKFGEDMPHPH

Row | SMILES | inhibition
1 | O=[N+]([O-])c1cc([N+](=O)[O-])c(/C=C/c2ccc(Cl)c(Cl)c2)cc1/C=C/c1ccc(Cl)c(Cl)c1 | 7.35%
2 | O=C1C=CC(=O)C2=C1C1c3ccccc3C2c2ccccc21 | -5.86%
3 | N#Cc1c(N)nc(SCc2ncc[nH]2)c(C#N)c1-c1ccc(O)cc1 | 54.7%
4 | Clc1ccc(CCCOCCCN2CCCCC2)cc1 | 4.84%
5 | CCC(=O)c1cc(-c2ccc(Cl)cc2)n(-c2ccc(S(N)(=O)=O)cc2)c1C | 23.3%
6 | O=C(NO)c1ccc(O)c(O)c1 | 87.6%
7 | C[C@H]1NCc2cc(-c3ccc4c(=O)c(C(=O)O)cn(C5CC5)c4c3OC(F)F)ccc21 | 14.9%
8 | CCOC(=O)c1c(O)nc2cccc3c2c1-c1ccccc1C3=O | 41.8%
9 | N[C@@H](CCNCc1ccc(Cl)cc1)C(=O)N1CCCCC1 | 0.96%
10 | COc1ccc(C(=O)NCc2cccnc2)cc1C(=O)NCc1cccnc1 | 11.5%
11 | c1ccc(N2CCN(Cc3nc4ccccc4[nH]3)CC2)nc1 | 20.5%
12 | CC(C)NC(=O)c1ccc(C#Cc2ccncc2)cn1 | -5.33%
13 | CC(C)c1ccc2c(c1)CC[C@H]1[C@](C)(CN)CCC[C@]21C | 10.1%
14 | CC(C)(C)C(O)/C=C/c1ccc2c(c1)OCO2 (stereo not drawn) | 15.9%
15 | O=C(O)C1(c2ccc(-c3ccc(Cl)c(Cl)c3)c(F)c2)CC1 | 33.4%
16 | COc1cccc(OCCCN)c1-c1cc(Nc2cnc(C#N)cn2)n[nH]1 | -3.28%
17 | Cn1ccc2cc3c(cc21)CCN3C(=O)Nc1cccnc1 | 100%
18 | C[C@@H]1O[C@@H](Oc2c(-c3cc(O)c(O)c(O)c3)oc3cc(O)cc(O)c3c2=O)[C@H](O)[C@H](O)[C@H]1O | -6.79%
19 | Cc1ccc(Oc2ccccc2-c2csc(N=C3NCCCN3)n2)c(C)c1 | 38.2%
20 | CCCCC[C@H](O)/C=C/[C@@H]1[C@H]2C/C(=C/CCCC(=O)O)O[C@H]2C[C@H]1O | 10.8%
21 | Cc1ccc2c(c1)C(=O)[C@]1(O)CCN(c3ccccc3)C1=N2 | -8.19%

Row | SMILES | inhibition
22 | CC#CCOC(=O)c1c(C)nc2sc3c(c2c1N)CCC(O)C3 (stereo not drawn) | 72.4%
23 | CCOc1ccccc1C(=O)O | 0.84%
24 | N[C@H](C(=O)O)c1ccc(O)cc1 | 4.75%
25 | C[C@H]1CC[C@H](n2c3cnccc3c3cnc(Nc4ccc5c(n4)CCN(C(=O)CO)C5)nc32)CC1 | -9.6%
26 | CC(C)(C)NC(=O)[C@@H]1CN(Cc2cccnc2)CCN1C[C@@H](O)C[C@@H](Cc1ccccc1)C(=O)N[C@H]1c2ccccc2C[C@H]1O | 1.38%
27 | CC(C)C[C@H](NC(=O)CNC(=O)[C@H](Cc1ccc(O)cc1)NC(=O)[C@H](CO)NC(=O)[C@H](Cc1c[nH]c2ccccc12)NC(=O)[C@H](Cc1cnc[nH]1)NC(=O)[C@@H]1CCC(=O)N1)C(=O)N[C@@H](CCCNC(=N)N)C(=O)N1CCC[C@H]1C(=O)NCC(N)=O | 18.4%
28 | CC#CCC(C)[C@H](O)/C=C/[C@@H]1[C@H]2C/C(=C/CCCC(=O)O)C[C@H]2C[C@H]1O (stereo partly drawn) | -9.51%
29 | CC(C)C[C@H](NC(=O)[C@H](CCc1ccccc1)NC(=O)CN1CCOCC1)C(=O)N[C@@H](Cc1ccccc1)C(=O)N[C@@H](CC(C)C)C(=O)[C@@]1(C)CO1 | 0.65%
30 | Cc1cc(-c2ccc(/N=N/c3ccc4c(S(=O)(=O)O)cc(S(=O)(=O)O)c(N)c4c3O)c(C)c2)ccc1/N=N/c1ccc2c(S(=O)(=O)O)cc(S(=O)(=O)O)c(N)c2c1O | 80.8%
31 | O=C(Nc1ccncc1)c1cc([N+](=O)[O-])ccc1Cl | 8.83%
32 | CCOC(=O)c1ccc(N)cc1 | 16.9%
33 | Cc1ccsc1C(=CCCN1CCC[C@@H](C(=O)O)C1)c1sccc1C | 20.9%
34 | c1coc(-c2nnc3sc(C4CCCCC4)nn23)c1 | -6.78%
35 | COc1cc2c(NC3CCN(C(C)C)CC3)nc(N3CCC(F)(F)CC3)nc2cc1OCCCN1CCCC1 | -5.91%
36 | FC(F)(F)c1ccccc1-c1cc(C(F)(F)F)c2[nH]c(C3=NOC4(CCCCC4)C3)nc2c1 | -8.26%
37 | CN1c2ccccc2C(=O)N2CCc3c([nH]c4ccccc34)C21 (stereo not drawn) | 36.3%
38 | N/C(=N\C(=O)c1nc(Cl)c(N)nc1N)NCc1ccccc1 | 25.2%
39 | C[N+](C)(C)CC[N+]1(C)Cc2c(Cl)c(Cl)c(Cl)c(Cl)c2C1 | 10.9%
40 | O=S(=O)(O)c1cc(O)ccc1O | -4.71%
41 | N#Cc1ncccn1 | -1.21%
42 | N[C@H]1CCN(O)C1=O | -4.15%

Row | SMILES | inhibition
43 | O=C(/C=C/c1ccc(O)cc1)c1ccc(O)cc1O | 98.6%
44 | COc1cc2c(cc1-c1c(C)noc1C)ncc1[nH]c(=O)n([C@H](C)c3ccccn3)c12 | 12.8%
45 | c1ccc(-c2n[nH]c3c2oc2ccccc23)cc1 | 95%
46 | N=C(N)NC(=N)N1CCOCC1 | -0.5%
47 | CCCCc1nc2cc(/C=C/C(=O)NO)ccc2n1CCN(CC)CC | 102%
48 | NS(=O)(=O)c1ccc(S(=O)(=O)Nc2cccc3c(Cl)c[nH]c23)cc1 | -6.04%
49 | C=C[C@]1(C)CC[C@@H](C(=C)C)C[C@H]1C(=C)C | 7.53%
50 | COc1ccc(/C=C/C(=O)Nc2ccccc2C(=O)O)cc1OC | 40.8%
51 | O=C(c1c2ccccc2cc2ccccc12)N1CCC(N2CCC[C@@H](C(=O)N3CCOCC3)C2)CC1 | 16%
52 | O=C(O)[C@H]1O[C@H](Oc2cc3oc(-c4ccccc4)cc(=O)c3c(O)c2O)[C@H](O)[C@@H](O)[C@@H]1O | 61.7%
53 | O=C(CN1CCN(Cc2ccc3c(c2)OCO3)CC1)N1c2ccccc2Sc2ccccc21 | 8.76%
54 | O=C(c1ccc(-c2ccc(Cl)cc2)o1)N(Cc1ccccn1)c1ccc(N2CCNCC2)cc1 | 9.26%
55 | C[C@@](Cc1ccc(O)c(O)c1)(NN)C(=O)O | -8.77%
56 | COCCNC(=O)Cn1cnc([N+](=O)[O-])n1 | 6.28%
57 | Cn1c(NC[C@@H](N)Cc2ccccc2)nc(-c2ccncc2)c(-c2ccc3ccccc3c2)c1=O | 0.59%
58 | COc1cc2nccc(Oc3ccc(NC(=O)Nc4ccc(F)cc4F)c(F)c3)c2cc1OC | 10.8%
59 | O=C(Nc1ccc(Cl)nc1)c1ccc(Cl)cc1 | 27.1%
60 | COc1ccc(-n2c(C)c([N+](=O)[O-])c3ccc(O)cc32)cc1 | 12.7%
61 | CN[C@@H]1[C@@H](O)[C@H](O[C@@H]2[C@@H](O)[C@H](O[C@H]3O[C@H](CN)[C@@H](O)[C@H](O)[C@H]3O)[C@@H](N)C[C@H]2NC(=O)[C@@H](O)CN)OC[C@]1(C)O | -4.97%
62 | Cc1cc(NC(=O)Nc2ccc(N(C)C)cc2)c2cc(F)cc(F)c2n1 | 9.39%
63 | CO[C@H]1CC[C@@H](C(=O)c2ccc3nc4c(cc3c2)CCCO4)CC1 | 61%
